These results are taken from PubChem BioAssay (NCATS).

Results filed as inconclusive are left out. The source made the active and inactive calls. Unless noted, the call rests on the fitted dose curve; in most records, active means well fitted cell-killing curve with a large enough effect; inconclusive means small, poorly fitted or top-dose-only effect, or effect the other way; inactive means no such curve, though single readings can be large or run the other way.

A short description of test [1]: Quantitative High-Throughput drug screen in 47 multiple myeloma cell lines against the NCATS MIPE library collection: KMS34_JCRB cell viability assay (AID 1918985). Further: nearly all actives have a fitted effect of over 40% in size. In outline:
(§1)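 Readout: median RLU from CellTiter-Glo after 5 min at room temperature. Preceding step was 48 h drug treatment of 500 cells/well at 37 °C, 5% CO2, with DMSO-only and media-only control wells.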

Test [2] is described as follows: Quantitative High-Throughput drug screen in 47 multiple myeloma cell lines against the NCATS MIPE library collection: OCIMY7_PLB cell viability assay (AID 1918987). Further: nearly all actives have a fitted effect of over 65% in size. The essentials:
as §1

Test [3] can be described thus: Quantitative High-Throughput drug screen in 47 multiple myeloma cell lines against the NCATS MIPE library collection: OCIMY5_PLB cell viability assay (AID 1918988). Further: nearly all actives have a fitted effect of over 65% in size. The essentials:
as §1

A short description of test [4]: Quantitative High-Throughput drug screen in 47 multiple myeloma cell lines against the NCATS MIPE library collection: OPM1_PLB cell viability assay (AID 1918989). Further: nearly all actives have a fitted effect of over 40% in size. In outline: as §1
Test [5] is described as follows: Quantitative High-Throughput drug screen in 47 multiple myeloma cell lines against the NCATS MIPE library collection: SKMM1_PLB cell viability assay (AID 1919863). Further: nearly all actives have a fitted effect of over 35% in size. Particulars: SKMM1 myeloma viability, CellTiter-Glo ATP, 48 h; viability: stronger effect = lower value. The essentials:
as §1

The nature of test [6]: Quantitative High-Throughput drug screen in 47 multiple myeloma cell lines against the NCATS MIPE library collection: U266_ATCC cell viability assay (AID 1919864). Further: nearly all actives have a fitted effect of over 35% in size. In outline: as §1
Test [7] is described as follows: Quantitative High-Throughput drug screen in 47 multiple myeloma cell lines against the NCATS MIPE library collection: XG6_PLB cell viability assay (AID 1919865). Further: nearly all actives have a fitted effect of over 40% in size. In outline: as §1
Test [8] is described as follows: Quantitative High-Throughput drug screen in 47 multiple myeloma cell lines against the NCATS MIPE library collection: XG1_PLB cell viability assay (AID 1919866). Further: nearly all actives have a fitted effect of over 35% in size. The essentials: as §1
Test [9] in a line: Quantitative High-Throughput drug screen in 47 multiple myeloma cell lines against the NCATS MIPE library collection: VP6_DJ cell viability assay (AID 1919867). Further: nearly all actives have a fitted effect of over 40% in size. In outline:
as §1

The nature of test [10]: Quantitative High-Throughput drug screen in 47 multiple myeloma cell lines against the NCATS MIPE library collection: UTMC2_PLB cell viability assay (AID 1919868). Further: nearly all actives have a fitted effect of over 55% in size. Particulars: CellTiter-Glo ATP luminescence, 48 h; viability (% of DMSO control): at 45.8 µM (top of the series) unless noted. In outline:
as §1

Test [11] is described as follows: Quantitative High-Throughput drug screen in 47 multiple myeloma cell lines against the NCATS MIPE library collection: PE2_PLB cell viability assay (AID 1919869). Further: nearly all actives have a fitted effect of over 35% in size. In outline:
as §1

Test [12] is described as follows: Quantitative High-Throughput drug screen in 47 multiple myeloma cell lines against the NCATS MIPE library collection: RPMI8226_ATCC cell viability assay (AID 1919871). Further: nearly all actives have a fitted effect of over 30% in size. The essentials:
as §1

Test [13] can be described thus: Quantitative High-Throughput drug screen in 47 multiple myeloma cell lines against the NCATS MIPE library collection: OPM2_DSMZ cell viability assay (AID 1919872). Further: nearly all actives have a fitted effect of over 30% in size. In outline: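 CellTiter-Glo ATP luminescence gave viability after 48 h compound treatment at 37C of 500 multiple myeloma cells per well. Normalisation used DMSO-only wells as 100% and media-only wells as 0% viability; primary qHTS of approved and investigational drugs.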

Test [14] can be described thus: Quantitative High-Throughput drug screen in 47 multiple myeloma cell lines against the NCATS MIPE library collection: KMS11_JCRBsus cell viability assay (AID 1919873). Further: nearly all actives have a fitted effect of over 50% in size. In outline:
as §1

Test [15] can be described thus: Quantitative High-Throughput drug screen in 47 multiple myeloma cell lines against the NCATS MIPE library collection: KMS28BM_JCRB cell viability assay (AID 1919874). Further: nearly all actives have a fitted effect of over 35% in size. In outline: as §1
A short description of test [16]: qHTS drug screen for cell cycle checkpoint inhibitors in PARPi-resistant BRCA-mutant ovarian cancer cell lines. (AID 1963452; calls by dose curve). Particulars: PEO1/OlaR viability, CellTiter-Glo luminescence, 96 h; for Z-AUC: stronger effect = lower value. The essentials: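 PEO1, PEO4 and PEO1/OlaR ovarian cancer cells, 600 per well, exposed 96 h at 37C to a dilution series. Viability read by CellTiter-Glo luminescence, normalized to DMSO and empty wells; activity summarized as Z-AUC.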

Test [17] is described as follows: qHTS for identification of novel therapeutic agents for treatment of microphthalmiaassociated transcription factor (MiT) renal cell carcinoma (RCC) (AID 1963991; calls by dose curve). Particulars: CellTiter-Glo, 48 h; for Potency: active = Z-AUC below -0.8 in all three lines; for z-score: stronger effect = lower value. The essentials:
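Three TFE3-fusion RCC lines (UOK109, UOK124, UOK145), 500 cells/well in complete medium, were treated with MIPE 4.0 compounds for 48 hours at 37 C. Viability was by CellTiter-Glo luminescence, normalized to DMSO (100%) and empty wells (0%); curves fitted over 11 concentrations.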

Test [18] is described as follows: Quantitative High-Throughput drug screen in 47 multiple myeloma cell lines against the NCATS MIPE library collection: PCM6_Riken cell viability assay (AID 1919870). Further: nearly all actives have a fitted effect of over 30% in size. In outline: as §1
Setting [19] is: measured here: PEO1 parental Z-AUC.
Setting [20] is: TFE3-RCC UOK109 viability, measured here: UOK109 Z-AUC.
The mark [21] stands for this setting: TFE3-RCC viability, measured here: UOK124 Z-AUC.
[22] abbreviates: TFE3-RCC viability, measured here: UOK145 Z-AUC.
Potency means the concentration at half of the fitted maximal effect.

Take `O=C(Nc1cc(C(F)(F)F)cc(C(F)(F)F)c1)c1cc(Cl)ccc1O`: the Potency is 1480 nM (active) in [1]; 1870 nM (active) in test [2]; 2350 nM (active) in test [3]; 833 nM (active) in test [4]; 833 nM (active) in test [5]; 1480 nM (active) in [6]. The Potency is 935 nM (active) in [7]; 935 nM (active) in [8]; 526 nM (active) in test [9]; 743 nM (active) in test [10]; 590 nM (active) in [11]; 662 nM (active) in [12]. Besides, the Potency in [13] is 1320 nM (active); in [14], 332 nM (active); in test [15] it was 833 nM (active); in [16] it was 977 nM (active); in test [17] (TFE3-RCC UOK109 viability), 1180 nM (active). For the same compound, the Z-AUC in test [16] (setting [19]) is -1.29; in [16] (measured here: PEO4 Z-AUC) it was -1.54. For the same compound, the results for the z-score in test [17] (setting [20]), in test [17] (setting [21]) and in [17] (setting [22]) were -1.74, -1.08 and -1.95, respectively.
`Nc1ncnc2c1c(-c1cccc(OCc3ccccc3)c1)cn2C1CC(CN2CCCC2)C1` (stereo not given): the Potency in test [1] was 11800 nM (active); in test [2], 1480 nM (active); in test [3], 7430 nM (active); in test [4], 5900 nM (active); in test [5], 20900 nM (active); in test [6] it was 16600 nM (active). The Potency was 5260 nM (active) in test [7]; 8330 nM (active) in [8]; 743 nM (active) in test [9]; 66.2 nM (active) in [10]; 1660 nM (active) in test [11]; 7430 nM (active) in test [18]. Besides, the Potency is 2960 nM (active) in test [12], 14800 nM (active) in [13], 372 nM (active) in test [14] and 526 nM (active) in test [15]. Also, the Z-AUC was -0.938 (inactive) in test [16], -0.783 in [16] (setting [19]) and -1.2 in test [16] (measured here: PEO4 Z-AUC).
Turning to `COc1ccc(-c2cc3c(C)nc(N)nc3n(C3CCC(OCCO)CC3)c2=O)cn1` (stereo not given), the Potency in test [1] is 74.3 nM (active); in test [2], 118 nM (active); in test [3], 83.3 nM (active); in test [4], 46.9 nM (active); in [5], 13.2 nM (active); in test [6], 264 nM (active). The Potency in [7] was 66.2 nM (active); in [8] it was 18.7 nM (active); in test [9], 1 nM (active); in test [10], 52.6 nM (active); in test [11], 46.9 nM (active); in test [18], 264 nM (active). The Potency is 66.2 nM (active) in test [13]; 7.4 nM (active) in test [14]; 59 nM (active) in [15]; 490 nM (active) in [16]; 11.8 nM (active) in test [17] (TFE3-RCC UOK109 viability). Besides, the results for the Z-AUC in test [16] (setting [19]) and in test [16] (measured here: PEO4 Z-AUC) were -1.22 and -1.44, respectively. Further, the z-score in [17] (setting [20]) is -2.89; in test [17] (setting [21]), -1.31; in test [17] (setting [22]) it was -2.61.
On to `Cc1nc(N)ncc1-c1nc(N2CCOCC2)c2sc(C(C)(C)O)cc2n1`, for which the Potency in test [1] is 1660 nM (active); in [2], 1180 nM (active); in test [3], 662 nM (active); in [4], 1180 nM (active); in test [5] it was 166 nM (active); in [6], 5260 nM (active). For the same compound, the Potency in test [7] was 3320 nM (active); in test [8], 1660 nM (active); in test [9], 935 nM (active); in [10] it was 332 nM (active); in test [11] it was 1050 nM (active); in test [12], 264 nM (active). Further, the Potency in [13] was 3720 nM (active); in test [14], 83.3 nM (active). Moreover, the Z-AUC was 0.231 (inactive) in test [16], 0.219 in test [16] (setting [19]) and 0.116 in test [16] (measured here: PEO4 Z-AUC).
